High-throughput results: PubChem, several laboratories
A selection: hits, their analogues and other compounds. The true share with any hit is near 2.1%.
HMGR II inh = blocks class II HMG-CoA reductase of Enterococcus faecalis. purified E. faecalis HMGR, NADPH absorbance 340 nm kinetic. inhibition, % at 10 µM. 0.41% of 190,000 active. AID 1066;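 active = inhibition above a set limit, the median over all tested compounds plus 3 SD, cut at about 9.5% in these data; inconclusive = no clear call, values can overlap the other calls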;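 note: enzyme runs in reverse so mevalonate oxidation gives rising NADPH absorbance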
HSV augment = increases HSV replication in cells | HSV replication augmentation in cells, fold increase | maximum fold increase | 0.005% of 220,000 active | AID 1956; in the data active = maximum fold increase above about 1.5; inconclusive = no clear call, values can overlap the other calls; tested in PC3 cells
ROMK primary = modulators of human ROMK potassium channel; P48048; Tet-inducible ROMK, thallium flux fluorescence; actives lie on both sides; AID 1918; B-score at 10 µM; 2% of 130,000 active;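 active = signal ratio slope over the read window, or its plate-corrected B-score, at least 3 SD from the plate mean, either direction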;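 note: B-score of the F/F0 ratio slope over 7 to 12 s after thallium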
Target sequence (P48048 whole entry, looked up): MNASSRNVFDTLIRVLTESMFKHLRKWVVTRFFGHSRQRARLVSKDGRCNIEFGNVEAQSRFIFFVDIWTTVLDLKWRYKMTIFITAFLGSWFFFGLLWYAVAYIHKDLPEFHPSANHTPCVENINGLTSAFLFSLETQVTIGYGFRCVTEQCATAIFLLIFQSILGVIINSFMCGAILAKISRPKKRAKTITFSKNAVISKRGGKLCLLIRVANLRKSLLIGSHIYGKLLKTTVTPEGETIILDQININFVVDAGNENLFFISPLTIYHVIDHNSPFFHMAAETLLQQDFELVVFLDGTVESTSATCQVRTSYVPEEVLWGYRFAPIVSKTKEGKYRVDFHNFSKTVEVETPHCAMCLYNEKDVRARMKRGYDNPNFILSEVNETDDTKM
Arbovirus anti = arbovirus infection inhibition; arbovirus infection cell-based antiviral screen; inhibition, % at 10 µM; 0.37% of 200,000 active; AID 1251; in the data active = inhibition above about 30%
m-calpain inh = inhibitors of pig calpain II | purified calpain II, fluorogenic peptide substrate, 30 min | inhibition, % at 16 µM | 0.37% of 220,000 active | AID 1236;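 active = inhibition above about 50%, limit read from the data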
ROMK retest = confirmation of human ROMK potassium channel modulators. shares compounds with ROMK primary. ROMK thallium flux, fluorescence ratio; stronger effect = lower value. normalized thallium flux (F/F0 slope) at 10 µM. 54% of 3,000 active. AID 1917;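 active = Flux at 10 µM at least 3 SD below or above vehicle control mean in one or both replicates; inconclusive = no clear call, values can overlap the other calls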
Hits are given with their value.

`CCCCCCN1C=CC=C/C1=C\C=C(C#N)C#N` gave HSV augment inconclusive, ROMK primary -4.4, m-calpain inh inactive and ROMK retest 0.043.
CC(=O)N(c1cccc(Cl)c1)c1nc(C)cc(C)c1C#N was read as HSV augment inactive, ROMK primary inactive and m-calpain inh inactive.
N#CCCn1cc(C(=O)N2CCOCC2)c(-c2ccc3c(c2)OCCO3)n1 was read as HMGR II inh inactive, HSV augment inactive, ROMK primary inactive, Arbovirus anti inactive and m-calpain inh inactive.
COC(=O)c1ccc(COC(=O)c2ccc(SC)cc2OC)cc1 was read as HMGR II inh inactive, HSV augment inactive, Arbovirus anti inactive and m-calpain inh inactive.
Screening CCOc1ccc(CC(=O)OCc2cc(=O)n3cc(Br)ccc3n2)cc1 returned HMGR II inh inactive, HSV augment inactive, ROMK primary inactive, Arbovirus anti inactive and m-calpain inh inactive.
For CCOc1ncccc1C(=O)OCC(=O)c1ccc(F)cc1 the results were HMGR II inh inactive, HSV augment inactive, ROMK primary inactive, Arbovirus anti inactive and m-calpain inh inactive.
Screening Fc1ccc(-c2nn(-c3ccccc3)cc2CNCc2ccccc2)cc1 returned HMGR II inh inactive, HSV augment inactive, ROMK primary -2.6, Arbovirus anti inactive, m-calpain inh inactive and ROMK retest 0.047.
Cc1ccc(-n2c(C)cc(/C=N/NC(=O)CC3(C)OCCO3)c2C)c(C)c1 was read as HMGR II inh inactive, HSV augment inactive, ROMK primary inactive, Arbovirus anti inactive and m-calpain inh inactive.
`CC1(C)C2CC=C(/C=N/NC(=S)Nc3cccnc3)C1C2` (configuration not stated) gave HMGR II inh inactive, HSV augment inactive, ROMK primary -3.1, Arbovirus anti inactive, m-calpain inh inactive and ROMK retest inactive.
For COc1cc(NCCCCCCCN)c2ncccc2c1 the results were HMGR II inh inactive, HSV augment inactive, ROMK primary -5.06, Arbovirus anti inactive, m-calpain inh inactive and ROMK retest 0.0621.
O=C(O)/C=C/C(=O)Nc1ccc(OC(F)(F)F)cc1Br was read as HSV augment inactive and m-calpain inh inactive.
Screening CCCCCc1ccc(OCCCC[n+]2cccc(C)c2)c(CCCCC)c1 returned HMGR II inh inactive, HSV augment inactive, ROMK primary inactive, Arbovirus anti inactive and m-calpain inh inactive.
Screening CC1=NN(c2ccccc2)C(=O)/C1=C/C=C/C=C/N(C)C returned HMGR II inh inactive, HSV augment inactive, ROMK primary -2.41, Arbovirus anti inactive, m-calpain inh inactive and ROMK retest 0.0653.
For CNC(=S)N(CCc1c(C)[nH]c2ccc(C)cc12)Cc1ccco1 the results were HMGR II inh inactive, ROMK primary inactive, Arbovirus anti inactive and m-calpain inh inactive.
For O=[N+]([O-])c1ccc(S(=O)(=O)CC(CN2CCOCC2)N2CCOCC2)cc1 (configuration not stated) the results were HMGR II inh inactive, HSV augment inactive, ROMK primary inactive, Arbovirus anti inactive and m-calpain inh inactive.
For O=C(CSc1nnc2c(n1)[nH]c1ccccc12)Nc1cccc(S(=O)(=O)N2CCOCC2)c1 the results were HSV augment inactive and m-calpain inh inactive.
For COc1ccc(OC)c(Cc2nnc(CCC(=O)NC3CCCCC3)o2)c1 the results were HMGR II inh inactive, HSV augment inactive, Arbovirus anti inactive and m-calpain inh inactive.
For COc1ccc(C(=O)COC(=O)c2ccccc2NS(=O)(=O)c2ccc(O)c([N+](=O)[O-])c2)cc1 the results were HSV augment inactive, m-calpain inh inactive and ROMK retest inactive.
For COc1ccc(/C=C/C(=O)Nc2c(C(=O)O)[nH]c3ccccc23)cc1OC the results were HSV augment inactive and m-calpain inh inactive.
For COc1cc(/C=C2\CC/C(=C\c3ccc(OCCO)c(OC)c3)C2=O)ccc1OCCO the results were HMGR II inh inactive, HSV augment inactive, ROMK primary -2.4, Arbovirus anti inactive, m-calpain inh inactive and ROMK retest inconclusive.
For CSC1=NC(C(Cl)(Cl)Cl)N=C(c2ccc(C)cc2)N1 (configuration not stated) the results were HMGR II inh inactive, HSV augment inactive, ROMK primary 2.7, Arbovirus anti inactive, m-calpain inh inactive and ROMK retest 0.1.
For CCC(C)(C)n1nnnc1C(C(C)C)N(CCN1CCOCC1)Cc1cc2cccc(C)c2[nH]c1=O (configuration not stated) the results were HMGR II inh inactive, HSV augment inactive, ROMK primary -2.9, Arbovirus anti inactive, m-calpain inh inactive and ROMK retest 0.055.
For NC(=S)Nc1cccc(O)c1 the results were HSV augment inactive and m-calpain inh inactive.
Screening Cc1ccc(NC(=O)CN(C)C(=O)COc2cc(F)ccc2[N+](=O)[O-])cc1 returned HMGR II inh inactive, HSV augment inactive, ROMK primary inactive, Arbovirus anti inactive and m-calpain inh inactive.
Screening Cc1cc(N2CCOCC2)ccc1/C=C1\NC(=O)N(CC(=O)Nc2ccccc2C)C1=O returned HMGR II inh inactive, ROMK primary 0.745, Arbovirus anti inactive, m-calpain inh inactive and ROMK retest inconclusive.
Cc1cc2cc(CN(Cc3ccco3)C(=O)NCc3ccccc3)c(=O)[nH]c2cc1C was read as HMGR II inh inactive, HSV augment inactive, ROMK primary -5.2, Arbovirus anti inactive, m-calpain inh inactive and ROMK retest 0.059.
`O=C(c1cccc(COc2cccc3ccccc23)c1)N1CCCC1` gave HMGR II inh inactive, HSV augment inactive, ROMK primary -3.5, Arbovirus anti inactive, m-calpain inh inactive and ROMK retest inactive.
Screening NNC(=O)[C@@H]1C[C@@H]1c1ccccc1 returned HMGR II inh inactive, HSV augment inactive, ROMK primary inactive, Arbovirus anti inactive and m-calpain inh inactive.
`Cc1ncc([N+](=O)[O-])n1CCO` gave HMGR II inh inactive, HSV augment inactive, Arbovirus anti inactive and m-calpain inh inactive.
O=C(CNc1ccc(Cl)cc1)c1ccc(Br)cc1 was read as HMGR II inh inactive, HSV augment inactive, ROMK primary 2.7, Arbovirus anti inactive, m-calpain inh inactive and ROMK retest inactive.
Screening CN(C)CCCN1C(=O)c2cccc3c([N+](=O)[O-])ccc(c23)C1=O returned HMGR II inh inactive, ROMK primary -4.8, Arbovirus anti inactive, m-calpain inh inactive and ROMK retest 0.038.
Screening C=CCOC(=O)C1C(=O)CC(C)(O)C(C(=O)OCC=C)C1c1ccc(OC)cc1 (configuration not stated) returned HMGR II inh inactive, HSV augment inactive, ROMK primary 1.2, Arbovirus anti inactive, m-calpain inh inactive and ROMK retest inactive.
CC1CCN(CCCNC(=O)c2ccc(CSCc3cccc(Cl)c3)o2)CC1 was read as HMGR II inh inactive, HSV augment inactive, ROMK primary -4.2, Arbovirus anti inactive, m-calpain inh inactive and ROMK retest 0.053.
Screening Cc1ccccc1CN1CCc2c(OCC(=O)N3CCCc4ccccc43)cccc2C1=O returned HMGR II inh inactive, HSV augment inactive, ROMK primary inactive, Arbovirus anti inactive, m-calpain inh inactive and ROMK retest inactive.
